The list is not random: actives were taken first. Their share in the collection is about 2.9%.
DRD3 agonist: qHTS of D3 Dopamine Receptor Agonist: qHTS | D(3) dopamine receptor (Homo sapiens), P35462 | D3R DiscoveRx beta-arrestin cells, luminescence, 90 min | max activation, % | 410,000 compounds, 0.58% hits; in the data active = max activation above about 30%
Target sequence (P35462 whole entry, looked up): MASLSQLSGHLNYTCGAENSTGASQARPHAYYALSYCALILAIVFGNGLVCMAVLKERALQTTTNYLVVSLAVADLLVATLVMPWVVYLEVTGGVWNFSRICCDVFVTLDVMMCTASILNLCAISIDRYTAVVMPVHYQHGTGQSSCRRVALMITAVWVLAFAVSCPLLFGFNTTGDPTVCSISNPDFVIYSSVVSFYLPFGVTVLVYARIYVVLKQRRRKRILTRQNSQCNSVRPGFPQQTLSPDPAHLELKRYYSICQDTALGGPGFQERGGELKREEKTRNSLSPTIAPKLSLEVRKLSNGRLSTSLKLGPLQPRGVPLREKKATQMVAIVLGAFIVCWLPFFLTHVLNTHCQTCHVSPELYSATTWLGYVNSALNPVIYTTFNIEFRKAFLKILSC
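Cells at 1500/well, incubated overnight, then treated with pinned compounds (dopamine as control) for 90 min at 37 degrees C. DiscoveRx reagent added for 30 - 60 minutes at room temperature; luminescence read.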
a7 integrin act: qHTS for Activators of Integrin-Mediated Alleviation for Muscular Dystrophy. alpha7betagal myoblasts, beta-gal FDG fluorescence, 48 h. Potency, µM (titrated, usually from 38.3 µM), actives largely listed as activators. 350,000 compounds, 0.064% hits. AID 624291, 2012; active = well fitted activation curve with a large enough effect; inconclusive = small, poorly fitted or top-dose-only effect; inactive = no such curve, though single readings can be large or run the other way; also: nearly all actives have a fitted effect of over 60% in size
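Alpha7betagal+/- myoblasts (passage 13) were plated 16-24 hr, then exposed to compounds (1:260 dilution of DMSO stock) for 48 hours at 37C. After MPER lysis, β-galactosidase reporter activity was read as FDG fluorescence (ex 480/em 540) after 30 minutes.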
DRD3 antagonist: qHTS of D3 Dopamine Receptor Antagonist: qHTS. 360,000 compounds, 2.5% hits. D3R cells, DiscoveRx beta-arrestin luminescence, antagonist mode; hits give low values. max response, negative = inhibition, %; in the data active = max response below about -50%; inconclusive = no clear call, values can overlap the other calls
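Cells plated overnight at 1500 cells/well, then exposed to library compounds with dopamine controls for 90 minutes at 37 degrees C. DiscoveRx reagent added for 30–60 minutes at room temperature; luminescence read, quantitative HTS format.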
Of the large screens only hits and unclear results are named; the others gave an inactive call; ! = repeats disagree.

CC1(C)C2CC=C(/C=N/NC(=S)Nc3cccnc3)C1C2 (centres undefined)	none
N#Cc1ccccc1S(=O)(=O)N1CCN(C(=O)CN2CCCSc3ccccc32)CC1	none
c1ccc(-c2nc(N3CCCCC3)nc3ccccc23)cc1	none
COc1cc(NC(=O)c2cc3ccccc3cc2O)c(OC)cc1Cl	none
O=C(OCn1ncc(Cl)c(Cl)c1=O)c1ccc(C(F)(F)F)cc1	DRD3 antagonist -85.3
CC(C)NC(=O)/C(=C\c1cccc([N+](=O)[O-])c1)NC(=O)c1ccccc1	DRD3 antagonist -107
COc1ccc(COCC(O)CN2CCc3ccccc3C2)cc1OC (centres undefined)	DRD3 antagonist -61
CCn1c(O)c(C2=c3ccccc3=NC2=O)c2cc(Br)ccc21	DRD3 antagonist -80.3
CSCCC(c1nnnn1C1CCCC1)N1CCN(C/C=C/c2ccccc2)CC1 (centres undefined)	DRD3 antagonist -78.0 (no result: a7 integrin act)
CC(=O)c1cccc(OCCN2C(=O)NC(C)(C)C2=O)c1	none
CCN(CC)c1ccc2nc3ccc(N)cc3[n+](-c3ccccc3)c2c1	DRD3 antagonist -56.3
Cc1ccc(S(=O)(=O)NNC(=S)Nc2cccc(C)c2C)cc1	none
Nc1cccc(C#Cc2ccc3c(=O)c4ccccc4oc3c2)c1	none
O=C(OCc1nc2ccccc2s1)c1ccc(Br)s1	none
NC1=NC(=O)C(CC(=O)NCc2ccccc2)S1 (centres undefined)	DRD3 antagonist -65
COc1ccccc1-c1cc(C(F)(F)F)nc(S(=O)(=O)CCCC(=O)N2CCCCC2C)n1 (centres undefined)	DRD3 antagonist -88
COc1cc2sc3ccc(C#Cc4ccc(N)cc4)cc3c(=O)c2cc1OC	DRD3 agonist 34.9
O=C(Cc1ccccc1[N+](=O)[O-])OCC(=O)N1CCN(c2ccccc2)CC1	none
O=C(COc1ccccc1)N=C1SC2CS(=O)(=O)CC2N1c1ccccc1 (centres undefined)	none
Cc1ccc(Cn2nc(C)c(NC(=O)c3cc(-c4ccc5c(c4)OCO5)on3)c2C)cc1	none
CCOc1ccc(C)cc1S(=O)(=O)n1nc(C)cc1C	none
CC(OC(=O)CNC(=O)c1ccco1)C(=O)N(C)c1ccccc1 (centres undefined)	a7 integrin act inconclusive
COc1ccccc1C(=O)Nc1ccnn1C1CCN(Cc2cn(C)c3ccccc23)CC1	none
O=C(CCN1CCN(Cc2ccccc2)CC1)Nc1ccccc1Cl	none
Cc1nonc1C1CCCN1C(=O)c1cc(COc2ccc(F)cc2Cl)on1 (centres undefined)	none
Cc1ccc(-c2nc3ccc(C)cn3c2Cc2ccccn2)cc1	none (no result: a7 integrin act)
CSc1ccc2c(c1)C(N1CCN(C)CC1)Cc1ccc(F)cc1S2 (centres undefined)	DRD3 antagonist -95
Cn1c(CSCc2ccc(F)cc2)nnc1SCC(=O)Nc1cccc(C(=O)O)c1	none
Cc1cccc(C(=O)NCC(=O)NCC(c2cccs2)N2CCOCC2)c1 (centres undefined)	none
Cc1cc(C)n2nc(C(=O)OCC(=O)Nc3cc(Cl)ccc3C)nc2n1	a7 integrin act inconclusive
CC(C)(C)OC(=O)N1CCC(NC(=O)c2nc[nH]c2C(=O)NC2CCN(C(=O)OC(C)(C)C)CC2)CC1	none
Cc1ccc(Cc2c(-c3ccc(F)cc3)nc3cc(C)ccn23)cc1	DRD3 antagonist -68
COc1ccc(C2=C(C)C(N3CCC(C(=O)Nc4ccccc4F)CC3)=NS2(=O)=O)cc1	none (no result: a7 integrin act, DRD3 antagonist)
O=C(COC(=O)CNC(=O)c1sc2ccccc2c1Cl)NC1CCS(=O)(=O)C1 (centres undefined)	none
CCCCCc1c(O)nc(SCCN2CCOCC2)[nH]c1=O	none
CCOC(=O)C1CCN(Cc2cnc(Oc3ccc(OC)cc3)s2)CC1	DRD3 antagonist -55
Cc1ccc(OCC(=O)NNC(=O)c2cccnc2)cc1C	none
O=c1[nH][nH]c(C(F)(F)F)c1C=Nc1cccc(Cl)c1	none
CN1CCN(c2nc(-c3ccncc3)nc3ccccc23)CC1	none
CCCCn1c(=O)[nH]c(=O)c2c1nc(Cn1ncc(Cl)c(Cl)c1=O)n2CCC	DRD3 antagonist -64
Cc1ccc2nc(Cl)c3nnnn3c2c1	DRD3 antagonist -108.7
O=C1c2ccccc2C(=O)N1CCCc1cn(C[C@H]2CC[C@@H]([C@@H]3CC[C@H](Cn4cc(CCCN5C(=O)c6ccccc6C5=O)nn4)O3)O2)nn1	none
CNC(=S)Nc1ccc(N2CCN(c3ccc(C(F)(F)F)cn3)CC2)nc1	DRD3 antagonist -52
COc1ccc(/C=N\NC(=O)/C(=C\Nc2nccc(C)n2)NC(=O)c2ccccc2)cc1	none
O=C(CCn1nc(-c2ccc(Cl)cc2)ccc1=O)N1CCN(c2ccccn2)CC1	none
COc1ccc(CN2CCN(Cc3ccco3)CC2)cc1OC	none
Cc1ccc(-c2csc(N=C(N)N)n2)cc1	none
CC1CCCN(CCOc2ccc(Br)cc2)C1 (centres undefined)	DRD3 antagonist -99
Cc1ccccc1-c1nnc(CN2CCN(C(=O)c3ccco3)CC2)o1	none
COc1ccc(NC(=O)CC2C(=O)N(c3ccc(C)cc3)C(=O)N2Cc2ccc3c(c2)OCO3)cc1 (centres undefined)	none (no result: a7 integrin act, DRD3 antagonist)
CCOC(=O)c1c(-c2ccccc2)oc2ccc(OC(C)=O)cc12	none
Cc1cc(C(F)F)n2ncc(C(=O)NC3CCCCCC3)c2n1	DRD3 antagonist -52
Cn1c2ccccc2c(=O)c2c(=O)n(-c3ccc(F)cc3)c(C3CCCCC3)nc21	none
Cc1ccc(C)c(N2CCN(S(=O)(=O)c3c(C)nc4sccn4c3=O)CC2)c1	none (no result: a7 integrin act, DRD3 antagonist)
Cc1ccc(S(=O)(=O)N2CCc3ccccc3CC2)cc1	none
Cc1cn([C@H]2C[C@H](O)[C@@H](/C=C/C(=O)NCCc3cccnc3)O2)c(=O)[nH]c1=O	DRD3 agonist 59 (no result: a7 integrin act)
O=C(CN1CCC(C(O)(c2ccccc2)c2ccccc2)CC1)Nc1cc(Cl)ccc1Cl	none
COCC(C)NC(=O)c1nn(Cc2ccccc2)c(=O)c2ccccc12 (centres undefined)	none
O=C1CCC(C(=O)OCC(=O)c2ccccc2)N1 (centres undefined)	none
Cc1cc(C)c2c(CN3CCCCC3)cc(=O)oc2c1	none
CC1CCC/C=C/C(=O)c2c(O)cc(O)cc2CC(=O)O1 (centres undefined)	DRD3 antagonist -89
Cc1ccc(S(=O)(=O)N2CCCCC2)cc1NC(=O)Cn1cnnn1	none
COC(=O)c1ccc(OCCCCN2CC(C)OC(C)C2)cc1 (centres undefined)	DRD3 antagonist -75
COC(=O)C(NC(=O)c1ccc(F)cc1)(Nc1ncc(S(=O)(=O)c2ccc([N+](=O)[O-])cc2)s1)C(F)(F)F (centres undefined)	none
N#Cc1c(NC(=O)c2cnccn2)sc2c1CCCC2	none
CCSc1nc2ccccc2n1C(=O)/C=C\c1ccc(OC)c(OC)c1	DRD3 antagonist -54.5
CC(=O)c1cccc(NC(=O)C2CCN(S(=O)(=O)c3ccc(C)cc3)CC2)c1	none
COc1cccc(NC(=O)CC2NCCNC2=O)c1 (centres undefined)	none (no result: a7 integrin act, DRD3 antagonist)
